# The campaign covered roughly 5,500 compounds. About 2,000 (36%) were called active. Roughly 18% stayed inconclusive and do not appear here. The list shows a part of the results. A number with no mark means an inactive call. Cut-off read from the data, not from the text of the source: active = normalized growth mostly below about 0.91 (no sharp cut-off); inconclusive = no clear call, values can overlap the other calls; inactive = mostly above about 0.92.
# Experiment: chemical genetic growth profiling, strain panel (AID 1159580);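 note: tested at 20 µM; growth read once vehicle control cultures reached saturation at 30 °C; 1 = growth at the plate median or of vehicle wells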
# Settings: S. cerevisiae deletion strains, growth OD
# [1] = locus YDL101C, strain DUN1, stronger effect = lower value
# [2] = locus YHR030C, strain SLT2, stronger effect = lower value
smiles,measurement,setting,value
FC(F)(F)c1cccc(NC(=S)Nc2ccccc2)c1,normalized growth,"locus YAR019C, strain CDC15, stronger effect = lower value",0.983
same,normalized growth,"locus YBL105C, strain PKC1, stronger effect = lower value",0.98
same,normalized growth,"locus YBR135W, strain CKS1, stronger effect = lower value",0.975
same,normalized growth,"locus YBR136W, strain MEC1, stronger effect = lower value",0.979
same,normalized growth,"locus YBR160W, strain CDC28, stronger effect = lower value",0.981
same,normalized growth,"locus YDL017W, strain CDC7, stronger effect = lower value",0.987
same,normalized growth,"locus YDL028C, strain MPS1, stronger effect = lower value",0.98
same,normalized growth,[1],0.989
same,normalized growth,"locus YDL108W, strain KIN28, stronger effect = lower value",0.978
same,normalized growth,"locus YDL132W, strain cdc53, stronger effect = lower value",0.966
same,normalized growth,"locus YDL214C, strain PRR2, stronger effect = lower value",0.949
same,normalized growth,"locus YDR052C, strain DBF4, stronger effect = lower value",0.996
same,normalized growth,"locus YDR054C, strain cdc34, stronger effect = lower value",0.982
same,normalized growth,"locus YDR226W, strain ADK1, stronger effect = lower value",0.98
same,normalized growth,"locus YDR477W, strain SNF1, stronger effect = lower value",0.954
same,normalized growth,"locus YER123W, strain YCK3, stronger effect = lower value",0.96
same,normalized growth,"locus YER133W, strain GLC7, stronger effect = lower value",0.958
same,normalized growth,"locus YFL009W, strain cdc4, stronger effect = lower value",0.973
same,normalized growth,"locus YFL029C, strain CAK1, stronger effect = lower value",0.983
same,normalized growth,"locus YFR003C, strain YPI1, stronger effect = lower value",0.982
same,normalized growth,"locus YFR019W, strain FAB1, stronger effect = lower value",0.962
same,normalized growth,"locus YFR028C, strain CDC14, stronger effect = lower value",0.967
same,normalized growth,"locus YGR040W, strain KSS1, stronger effect = lower value",0.941
same,normalized growth,"locus YGR052W, strain FMP48, stronger effect = lower value",0.974
same,normalized growth,"locus YGR092W, strain DBF2, stronger effect = lower value",0.883
same,normalized growth,[2],1
same,normalized growth,"locus YHR079C, strain IRE1, stronger effect = lower value",1.04
same,normalized growth,"locus YHR082C, strain KSP1, stronger effect = lower value",1
same,normalized growth,"locus YHR205W, strain SCH9, stronger effect = lower value",0.951
same,normalized growth,"locus YIL147C, strain SLN1, stronger effect = lower value",0.977
same,normalized growth,"locus YJL095W, strain BCK1, stronger effect = lower value",0.882
same,normalized growth,"locus YJL128C, strain PBS2, stronger effect = lower value",0.959
same,normalized growth,"locus YJL157C, strain FAR1, stronger effect = lower value",0.941
same,normalized growth,"locus YJR016C, strain ILV3, stronger effect = lower value",0.968
same,normalized growth,"locus YJR066W, strain TOR1 (second series), stronger effect = lower value",0.897
same,normalized growth,"locus YJR066W, strain TOR1, stronger effect = lower value",0.989
same,normalized growth,"locus YKL048C, strain ELM1, stronger effect = lower value",1
same,normalized growth,"locus YKL067W, strain YNK1, stronger effect = lower value",0.961
same,normalized growth,"locus YKL101W, strain HSL1, stronger effect = lower value",0.955
same,normalized growth,"locus YKL193C, strain SDS22, stronger effect = lower value",0.973
same,normalized growth,"locus YKL203C, strain TOR2, stronger effect = lower value",0.995
same,normalized growth,"locus YLR113W, strain HOG1, stronger effect = lower value",0.962
same,normalized growth,"locus YLR133W, strain CKI1, stronger effect = lower value",0.947
same,normalized growth,"locus YLR403W, strain SFP1, stronger effect = lower value",0.899
same,normalized growth,"locus YML070W, strain DAK1, stronger effect = lower value",0.966
same,normalized growth,"locus YMR001C, strain CDC5, stronger effect = lower value",0.98
same,normalized growth,"locus YMR205C, strain PFK2 (second series), stronger effect = lower value",0.991
same,normalized growth,"locus YMR277W, strain FCP1, stronger effect = lower value",0.97
same,normalized growth,"locus YNL006W, strain LST8, stronger effect = lower value",0.985
same,normalized growth,"locus YNL020C, strain ARK1, stronger effect = lower value",0.974
same,normalized growth,"locus YNL161W, strain CBK1, stronger effect = lower value",0.981
same,normalized growth,"locus YNL183C, strain NPR1, stronger effect = lower value",1
same,normalized growth,"locus YNL207W, strain RIO2, stronger effect = lower value",0.967
same,normalized growth,"locus YNL222W, strain SSU72, stronger effect = lower value",0.981
same,normalized growth,"locus YNL307C, strain MCK1 (second series), stronger effect = lower value",0.896
same,normalized growth,"locus YOL078W, strain AVO1, stronger effect = lower value",0.967
same,normalized growth,"locus YOL136C, strain PFK27, stronger effect = lower value",0.95
same,normalized growth,"locus YOR061W, strain CKA2, stronger effect = lower value",0.952
same,normalized growth,"locus YOR119C, strain RIO1, stronger effect = lower value",1.02
same,normalized growth,"locus YOR231W, strain MKK1, stronger effect = lower value",0.95
same,normalized growth,"locus YOR329C, strain SCD5, stronger effect = lower value",0.989
same,normalized growth,"locus YPL031C, strain PHO85, stronger effect = lower value",0.952
same,normalized growth,"locus YPL153C, strain RAD53, stronger effect = lower value",0.954
same,normalized growth,"locus YPL204W, strain HRR25, stronger effect = lower value",0.934
same,normalized growth,"locus YPL209C, strain IPL1, stronger effect = lower value",0.978
same,normalized growth,"locus YPL256C, strain CLN2, stronger effect = lower value",1.1
same,normalized growth,"locus YPR025C, strain CCL1, stronger effect = lower value",0.982
same,normalized growth,"locus YPR106W, strain ISR1, stronger effect = lower value",0.987
same,normalized growth,"locus YPR111W, strain DBF20, stronger effect = lower value",0.969
same,normalized growth,"strain NNK1, stronger effect = lower value",0.982
same,normalized growth,"strain TSCII, stronger effect = lower value",0.975
CC(C)(C)C(=O)NC(=S)Nc1cccc(C(F)(F)F)c1,normalized growth,"locus YAL013W, strain DEP1, stronger effect = lower value",0.925 (active)
same,normalized growth,"locus YBR229C, strain ROT2, stronger effect = lower value",0.989
same,normalized growth,[1],0.984
same,normalized growth,"locus YDL134C, strain PPH21, stronger effect = lower value",0.804 (active)
same,normalized growth,"locus YDR150W, strain NUM1, stronger effect = lower value",0.91
same,normalized growth,"locus YEL061C, strain CIN8, stronger effect = lower value",0.944
same,normalized growth,"locus YGR078C, strain PAC10, stronger effect = lower value",0.959
same,normalized growth,"locus YGR229C, strain SMI1, stronger effect = lower value",0.959
same,normalized growth,[2],0.527 (active)
same,normalized growth,"locus YHR087W, strain rtc3, stronger effect = lower value",0.99
same,normalized growth,"locus YJL187C, strain SWE1, stronger effect = lower value",0.987
same,normalized growth,"locus YJR043C, strain POL32, stronger effect = lower value",0.957
same,normalized growth,"locus YJR075W, strain HOC1, stronger effect = lower value",0.977
same,normalized growth,"locus YLR039C, strain RIC1, stronger effect = lower value",0.401 (active)
same,normalized growth,"locus YLR058C, strain SHM2 (second series), stronger effect = lower value",0.966
same,normalized growth,"locus YLR085C, strain ARP6, stronger effect = lower value",0.397 (active)
same,normalized growth,"locus YLR262C, strain YPT6, stronger effect = lower value",0.474 (active)
same,normalized growth,"locus YML094W, strain GIM5, stronger effect = lower value",0.846 (active)
same,normalized growth,"locus YMR219W, strain ESC1, stronger effect = lower value",0.978
same,normalized growth,"locus YMR263W, strain SAP30, stronger effect = lower value",0.953
same,normalized growth,"locus YNL153C, strain GIM3, stronger effect = lower value",0.955
same,normalized growth,"locus YNL298W, strain CLA4 (second series), stronger effect = lower value",0.676 (active)
same,normalized growth,"locus YNL322C, strain KRE1, stronger effect = lower value",0.984
same,normalized growth,"locus YNR030W, strain Alg12, stronger effect = lower value",0.722 (active)
same,normalized growth,"locus YOL006C, strain TOP1, stronger effect = lower value",0.238 (active)
same,normalized growth,"locus YPL055C, strain LGE1, stronger effect = lower value",0.785 (active)
same,normalized growth,"locus YPL241C, strain CIN2, stronger effect = lower value",0.755 (active)
same,normalized growth,"locus YPR135W, strain CTF4, stronger effect = lower value",0.569 (active)

# Source: PubChem BioAssay AID1159580 (chemical genetic matrix, 2015)
